# Laboratory results: the supplement of paper PMC8728848
# The sample as a whole holds a higher share of the strongest signals than the screen did.
# How the values were obtained:
# Test in all cases: glycan array binding signal (z-score within array); higher = stronger binding
# Conditions in all cases: glycan notation: IUPAC condensed, linker removed
# Fuc(a1-2)Gal = molecular target: Fuc(a1-2)Gal
# Procedure, shortened: (§1)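 Glycan array binding is given as a within-array Z-score, which can be read as non-binding when negative. The arrays, 3228 of them, came from the Consortium for Functional Glycomics database and were retained only where the protein sequence was available. Z-scores were averaged across arrays of the same protein sequence at different concentrations or buffers and across linkers.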
# [1] = molecular target: Fuc(a1-2)Gal(b1-3)GlcNAc(b1-3)[Fuc(a1-2)Gal(b1-3)GlcNAc(b1-6)]GalNAc
# Procedure, shortened: as §1
# [2] = molecular target: Fuc(a1-2)Gal(b1-3)[Fuc(a1-4)]GlcNAc(b1-2)Man(a1-3)[Fuc(a1-2)Gal(b1-3)[Fuc(a1-4)]GlcNAc(b1-2)Man(a1-6)]Man(b1-4)GlcNAc(b1-4)[Fuc(a1-6)]GlcNAc(b1-4)[Fuc(a1-6)]GlcNAc
# Procedure, shortened: as §1
# [3] = molecular target: Fuc(a1-2)Gal(b1-4)GlcNAc(b1-2)Man(a1-3)[Fuc(a1-2)Gal(b1-4)GlcNAc(b1-2)Man(a1-6)]Man(b1-4)GlcNAc(b1-4)GlcNAc
# Procedure, shortened: as §1
# [4] = molecular target: Fuc(a1-2)Gal(b1-4)GlcNAc(b1-6)GalNAc
# Procedure, shortened: as §1
# Fuc(a1-2)Gal6S(b1-4)Glc = molecular target: Fuc(a1-2)Gal6S(b1-4)Glc
# Procedure, shortened: as §1
# [5] = molecular target: Fuc(a1-2)[Gal(a1-3)]Gal(b1-4)[Fuc(a1-3)]GlcNAc(b1-3)GalNAc
# Procedure, shortened: as §1
# [6] = molecular target: Fuc(a1-2)[GalNAc(a1-3)]Gal(b1-4)GlcNAc(b1-2)Man(a1-3)[Fuc(a1-2)[GalNAc(a1-3)]Gal(b1-4)GlcNAc(b1-2)Man(a1-6)]Man(b1-4)GlcNAc(b1-4)[Fuc(a1-6)]GlcNAc
# Procedure, shortened: as §1
# [7] = molecular target: Fuc(a1-2)[GalNAc(a1-3)]Gal(b1-4)[Fuc(a1-3)]GlcNAc(b1-3)GalNAc
# Procedure, shortened: as §1
# [8] = molecular target: Fuc(a1-3)[GalNAc(b1-4)]GlcNAc
# Procedure, shortened: as §1
# [9] = molecular target: Fuc(a1-3)[GalNAc(b1-4)]GlcNAc6S
# Procedure, shortened: as §1
# Gal(a1-2)Gal = molecular target: Gal(a1-2)Gal
# Procedure, shortened: as §1
# [10] = molecular target: Gal(a1-3)Gal(b1-4)GlcNAc(b1-6)GalNAc
# Procedure, shortened: as §1
# [11] = molecular target: Gal(b1-3)GalNAc(b1-4)[Neu5Ac(a2-3)]Gal(b1-4)Glc
# Procedure, shortened: as §1
# [12] = molecular target: Gal(b1-3)GlcNAc(b1-2)[Gal(b1-3)GlcNAc(b1-6)]Man(a1-6)[Gal(b1-3)GlcNAc(b1-2)Man(a1-3)]Man(b1-4)GlcNAc(b1-4)GlcNAc
# Procedure, shortened: as §1
# [13] = molecular target: Gal(b1-3)GlcNAc(b1-3)Gal(b1-4)GlcNAc(b1-2)Man(a1-3)[Gal(b1-3)GlcNAc(b1-3)Gal(b1-4)GlcNAc(b1-2)Man(a1-6)]Man(b1-4)GlcNAc(b1-4)GlcNAc
# Procedure, shortened: as §1
# [14] = molecular target: Gal(b1-3)GlcNAc(b1-3)Gal(b1-4)[Fuc(a1-3)]GlcNAc(b1-6)[Gal(b1-3)GlcNAc(b1-3)]Gal(b1-4)Glc
# Procedure, shortened: as §1
# [15] = molecular target: Gal(b1-3)GlcNAc(b1-6)GalNAc
# Procedure, shortened: as §1
# [16] = molecular target: Gal(b1-3)[Neu5Ac(a2-6)]GalNAc
# Procedure, shortened: as §1
# [17] = molecular target: Gal(b1-4)GalNAc(a1-3)[Fuc(a1-2)]Gal(b1-4)GlcNAc
# Procedure, shortened: as §1
# [18] = molecular target: Gal(b1-4)GlcNAc(b1-2)Man(a1-3)[Gal(b1-4)GlcNAc(b1-2)Man(a1-6)][GlcNAc(b1-4)]Man(b1-4)GlcNAc(b1-4)[Fuc(a1-6)]GlcNAc
# Procedure, shortened: as §1
# [19] = molecular target: Gal(b1-4)GlcNAc(b1-2)[Gal(b1-4)GlcNAc(b1-4)]Man(a1-3)[Gal(b1-4)GlcNAc(b1-2)Man(a1-6)]Man(b1-4)GlcNAc(b1-4)GlcNAc
# Procedure, shortened: as §1
# Gal3S(b1-4)GlcNAc = molecular target: Gal3S(b1-4)GlcNAc
# Procedure, shortened: as §1
# [20] = molecular target: Gal3S(b1-4)[Fuc(a1-3)]GlcNAc
# Procedure, shortened: as §1
# Gal3S6S(b1-4)GlcNAc6S = molecular target: Gal3S6S(b1-4)GlcNAc6S
# Procedure, shortened: as §1
# Gal4S6S(b1-4)GlcNAc = molecular target: Gal4S6S(b1-4)GlcNAc
# Procedure, shortened: as §1
# GalNAc(b1-4)Gal(b1-4)Glc = molecular target: GalNAc(b1-4)Gal(b1-4)Glc
# Procedure, shortened: as §1
# GalNAc(b1-4)GlcNAc = molecular target: GalNAc(b1-4)GlcNAc
# Procedure, shortened: as §1
# [21] = molecular target: Glc(a1-4)Glc(a1-4)Glc(a1-4)Glc
# Procedure, shortened: as §1
# Glc(a1-6)Glc(a1-6)Glc = molecular target: Glc(a1-6)Glc(a1-6)Glc
# Procedure, shortened: as §1
# [22] = molecular target: Glc(a1-6)Glc(a1-6)Glc(a1-6)Glc
# Procedure, shortened: as §1
# [23] = molecular target: GlcNAc(b1-3)Gal(b1-4)GlcNAc(b1-3)Gal(b1-4)GlcNAc
# Procedure, shortened: as §1
# [24] = molecular target: GlcNAc(b1-3)Gal(b1-4)GlcNAc(b1-3)Gal(b1-4)GlcNAc(b1-3)Gal(b1-4)GlcNAc(b1-2)Man(a1-3)[GlcNAc(b1-3)Gal(b1-4)GlcNAc(b1-3)Gal(b1-4)GlcNAc(b1-3)Gal(b1-4)GlcNAc(b1-2)Man(a1-6)]Man(b1-4)GlcNAc(b1-4)GlcNAc
# Procedure, shortened: as §1
# [25] = molecular target: GlcNAc(b1-3)[GlcNAc(b1-4)][GlcNAc(b1-6)]GlcNAc
# Procedure, shortened: as §1
# Man(a1-3)[Man(a1-6)]Man = molecular target: Man(a1-3)[Man(a1-6)]Man
# Procedure, shortened: as §1
# [26] = molecular target: Man(a1-3)[Man(a1-6)]Man(a1-6)[Man(a1-3)]Man
# Procedure, shortened: as §1
# [27] = molecular target: Man(a1-3)[Man(a1-6)]Man(b1-4)GlcNAc(b1-4)[Fuc(a1-6)]GlcNAc
# Procedure, shortened: as §1
# Man(a1-6)Man = molecular target: Man(a1-6)Man
# Procedure, shortened: as §1
# [28] = molecular target: Neu5Ac(a2-3)Gal(b1-3)GlcNAc(b1-2)Man(a1-3)[Neu5Ac(a2-3)Gal(b1-3)GlcNAc(b1-2)Man(a1-6)]Man(b1-4)GlcNAc(b1-4)GlcNAc
# Procedure, shortened: as §1
# [29] = molecular target: Neu5Ac(a2-3)Gal(b1-4)GlcNAc(b1-2)Man
# Procedure, shortened: as §1
# [30] = molecular target: Neu5Ac(a2-3)Gal(b1-4)GlcNAc(b1-2)Man(a1-3)[GlcNAc(b1-4)][Neu5Ac(a2-3)Gal(b1-4)GlcNAc(b1-2)Man(a1-6)]Man(b1-4)GlcNAc(b1-4)GlcNAc
# Procedure, shortened: as §1
# [31] = molecular target: Neu5Ac(a2-3)Gal(b1-4)GlcNAc(b1-2)Man(a1-3)[Neu5Ac(a2-3)Gal(b1-4)GlcNAc(b1-2)Man(a1-6)]Man(b1-4)GlcNAc(b1-4)[Fuc(a1-6)]GlcNAc
# Procedure, shortened: as §1
# [32] = molecular target: Neu5Ac(a2-3)Gal(b1-4)GlcNAc(b1-3)Gal
# Procedure, shortened: as §1
# [33] = molecular target: Neu5Ac(a2-3)Gal(b1-4)GlcNAc(b1-3)Gal(b1-4)GlcNAc(b1-3)Gal(b1-4)GlcNAc(b1-2)Man(a1-3)[Neu5Ac(a2-3)Gal(b1-4)GlcNAc(b1-3)Gal(b1-4)GlcNAc(b1-3)Gal(b1-4)GlcNAc(b1-2)Man(a1-6)]GalNAc
# Procedure, shortened: as §1
# [34] = molecular target: Neu5Ac(a2-3)Gal(b1-4)[Fuc(a1-3)]GlcNAc6S
# Procedure, shortened: as §1
# [35] = molecular target: Neu5Ac(a2-3)[GalNAc(b1-4)]Gal(b1-4)Glc
# Procedure, shortened: as §1
# [36] = molecular target: Neu5Ac(a2-6)Gal(b1-4)GlcNAc(b1-2)Man(a1-6)[GlcNAc(b1-2)Man(a1-3)]Man(b1-4)GlcNAc(b1-4)GlcNAc
# Procedure, shortened: as §1
# [37] = molecular target: Neu5Ac(a2-6)Gal(b1-4)GlcNAc(b1-3)Gal(b1-4)GlcNAc(b1-3)Gal(b1-4)GlcNAc(b1-2)Man(a1-3)[Neu5Ac(a2-6)Gal(b1-4)GlcNAc(b1-3)Gal(b1-4)GlcNAc(b1-3)Gal(b1-4)GlcNAc(b1-2)Man(a1-6)]GalNAc
# Procedure, shortened: as §1
# [38] = molecular target: Neu5Ac(a2-6)Gal(b1-4)GlcNAc(b1-3)Gal(b1-4)GlcNAc(b1-6)[Gal(b1-3)]GalNAc
# Procedure, shortened: as §1
# [39] = molecular target: Neu5Ac(a2-6)Gal(b1-4)GlcNAc(b1-3)[Neu5Ac(a2-6)Gal(b1-4)GlcNAc(b1-6)]GalNAc
# Procedure, shortened: as §1
# [40] = molecular target: Neu5Gc(a2-8)Neu5Gc(a2-3)Gal(b1-4)GlcNAc(b1-3)Gal(b1-4)GlcNAc
# Procedure, shortened: as §1
# [41] = molecular target: Neu5Gc(a2-8)Neu5Gc(a2-6)Gal(b1-4)GlcNAc
# Procedure, shortened: as §1
binder,measurement,setting,value
Clone730PsrP (Streptococcus pneumoniae) (protein) MDHHHHHHHHHHASENLYFQGAMVVGSQTAAATEATAKKVEEDRKKPASDYVASVTNVNLQSYAKRRKRSVDSIEQLLASIKNAAVFSGNTIVNGAPAINASLNIAKSETKVYTGEGVDSVYRVPIYYKLKVTNDGSKLTFTYTVTYVNPKTNDLGNISSMRPGYSIYNSGTSTQTMLTLGSDLGKPSGVKNYITDKNGRQVLSYNTSTMTTQGSGYTWGNGAQMNGFFAKKGYGLTSSWTVPITGTDTSFTFTPYAARTDRIGINYFNGGGKVVESSTT,glycan array binding signal (z-score),Fuc(a1-2)Gal,0.412
same,glycan array binding signal (z-score),[1],1.96
same,glycan array binding signal (z-score),[2],-0.364
same,glycan array binding signal (z-score),[3],-0.472
same,glycan array binding signal (z-score),[4],1.79
same,glycan array binding signal (z-score),Fuc(a1-2)Gal6S(b1-4)Glc,-0.11
same,glycan array binding signal (z-score),[5],-0.513
same,glycan array binding signal (z-score),[6],2.17
same,glycan array binding signal (z-score),[7],0.059
same,glycan array binding signal (z-score),[8],0.389
same,glycan array binding signal (z-score),[9],0.499
same,glycan array binding signal (z-score),Gal(a1-2)Gal,-0.461
same,glycan array binding signal (z-score),[10],-0.459
same,glycan array binding signal (z-score),[11],2.82
same,glycan array binding signal (z-score),[12],19.3
same,glycan array binding signal (z-score),[13],-0.281
same,glycan array binding signal (z-score),[14],-0.518
same,glycan array binding signal (z-score),[15],-0.605
same,glycan array binding signal (z-score),[16],-0.508
same,glycan array binding signal (z-score),[17],-0.441
same,glycan array binding signal (z-score),[18],-0.249
same,glycan array binding signal (z-score),[19],-0.616
same,glycan array binding signal (z-score),Gal3S(b1-4)GlcNAc,0.189
same,glycan array binding signal (z-score),[20],0.82
same,glycan array binding signal (z-score),Gal3S6S(b1-4)GlcNAc6S,-0.38
same,glycan array binding signal (z-score),Gal4S6S(b1-4)GlcNAc,-0.324
same,glycan array binding signal (z-score),GalNAc(b1-4)Gal(b1-4)Glc,1.39
same,glycan array binding signal (z-score),GalNAc(b1-4)GlcNAc,0.829
same,glycan array binding signal (z-score),[21],2.03
same,glycan array binding signal (z-score),Glc(a1-6)Glc(a1-6)Glc,-0.273
same,glycan array binding signal (z-score),[22],2.73
same,glycan array binding signal (z-score),[23],-0.488
same,glycan array binding signal (z-score),[24],-0.481
same,glycan array binding signal (z-score),[25],-0.013
same,glycan array binding signal (z-score),Man(a1-3)[Man(a1-6)]Man,0.888
same,glycan array binding signal (z-score),[26],2.14
same,glycan array binding signal (z-score),[27],-0.591
same,glycan array binding signal (z-score),Man(a1-6)Man,3.24
same,glycan array binding signal (z-score),[28],0.657
same,glycan array binding signal (z-score),[29],1.83
same,glycan array binding signal (z-score),[30],-0.507
same,glycan array binding signal (z-score),[31],-0.658
same,glycan array binding signal (z-score),[32],-0.586
same,glycan array binding signal (z-score),[33],1.38
same,glycan array binding signal (z-score),[34],1.98
same,glycan array binding signal (z-score),[35],-0.647
same,glycan array binding signal (z-score),[36],-0.372
same,glycan array binding signal (z-score),[37],0.355
same,glycan array binding signal (z-score),[38],-0.382
same,glycan array binding signal (z-score),[39],-0.567
same,glycan array binding signal (z-score),[40],-0.565
same,glycan array binding signal (z-score),[41],-0.41
